PubChem BioAssay
For part of these data: Results with a measured potency or affinity are listed apart. Calls of active or inactive are those of the source. Unless noted, how the calls were made is not given here.

Assays:
[1] = antimalarial activity against Dd2 strain (AID 2302;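 active means growth inhibition above 50% at the single 2 µM test dose, taken to imply half-maximal potency below 2 µM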;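 further: 0% = DMSO untreated growth and 100% = chloroquine plus artemisinin killed control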); conditions: P. falciparum Dd2 in RBCs, LDH growth readout, 72 h; at 2 µM; active compounds read high
[2] = HepG2 cytotoxicity, primary screen, cytotoxicity control for P. falciparum antimalarial project, cell-based, ATP luminescence (AID 2303;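 active means inhibition above 50%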;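 further: 0% = DMSO wells and 100% = digitonin-killed cells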); conditions: HepG2 viability, 24-48 h, at 10 µM, active compounds read high
[3] = target: L-lactate dehydrogenase (Plasmodium falciparum (isolate CDC / Honduras)) (UniProt Q27743); experiment: PfLDH activity inhibition – cell lysate, 3D7 strain, counter-screen for P. falciparum growth inhibition project (AID 2304);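 further: 0% = vehicle and 100% = reference inhibitor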; conditions: P. falciparum 3D7 crude extract, LDH APAD/NBT absorbance; at 2 µM; active compounds read high
Chain of L-lactate dehydrogenase (Plasmodium falciparum (isolate CDC / Honduras)) (Q27743 whole entry, looked up): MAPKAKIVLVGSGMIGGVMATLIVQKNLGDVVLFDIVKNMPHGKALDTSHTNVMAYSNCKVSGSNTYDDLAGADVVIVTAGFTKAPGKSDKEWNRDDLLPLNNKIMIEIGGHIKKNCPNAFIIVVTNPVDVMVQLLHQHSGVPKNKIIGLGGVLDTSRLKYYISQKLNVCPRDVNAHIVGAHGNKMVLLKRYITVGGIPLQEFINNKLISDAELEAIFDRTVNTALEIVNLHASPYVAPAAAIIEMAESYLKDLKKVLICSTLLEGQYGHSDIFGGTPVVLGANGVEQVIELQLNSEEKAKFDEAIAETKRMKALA

[4] = inhibition of 3D7 malaria parasite growth – strain 3D7 (AID 2306);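 further: 0% = DMSO wells and 100% = chloroquine plus artemisinin control wells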; conditions: P. falciparum 3D7 erythrocytic growth, LDH absorbance, 72 h; at 2 µM; active compounds read high
[5] = target: Calcium-dependent protein kinase 1 (Plasmodium falciparum (isolate 3D7)) (UniProt P62344); experiment: PfCDPK1 kinase inhibitors, biochemical, TCAMS library (AID 1159585; cut-off not given, nearly all actives have IC50 up to about 0.98 µM;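 further: inhibitors leave more ATP so luminescence rises with inhibition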); conditions: recombinant PfCDPK1, Kinase-Glo ATP depletion luminescence
Chain of Calcium-dependent protein kinase 1 (Plasmodium falciparum (isolate 3D7)) (P62344 whole entry, looked up): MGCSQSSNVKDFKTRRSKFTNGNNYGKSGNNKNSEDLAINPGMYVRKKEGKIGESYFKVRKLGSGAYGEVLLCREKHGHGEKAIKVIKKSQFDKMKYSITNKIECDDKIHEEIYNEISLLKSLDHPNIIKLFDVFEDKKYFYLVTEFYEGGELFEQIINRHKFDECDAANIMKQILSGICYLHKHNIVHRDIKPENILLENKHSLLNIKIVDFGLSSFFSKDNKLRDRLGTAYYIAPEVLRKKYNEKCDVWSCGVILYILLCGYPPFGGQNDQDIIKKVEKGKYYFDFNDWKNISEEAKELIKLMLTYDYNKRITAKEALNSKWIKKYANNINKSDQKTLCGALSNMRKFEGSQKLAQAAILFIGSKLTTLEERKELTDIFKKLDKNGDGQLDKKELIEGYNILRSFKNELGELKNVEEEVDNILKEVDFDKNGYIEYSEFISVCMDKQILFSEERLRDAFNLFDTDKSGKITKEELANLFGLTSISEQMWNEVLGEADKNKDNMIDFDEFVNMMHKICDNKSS

[6] = target: Plasmodium falciparum protein kinase 6 (PK6, PF3D7_1337100) (UniProt Q8IDW1); experiment: PfPK6 kinase inhibitors, biochemical, TCAMS library (AID 1159586); conditions: recombinant PfPK6, Kinase-Glo ATP depletion luminescence
Chain of Plasmodium falciparum protein kinase 6 (PK6, PF3D7_1337100) (Q8IDW1 1-305): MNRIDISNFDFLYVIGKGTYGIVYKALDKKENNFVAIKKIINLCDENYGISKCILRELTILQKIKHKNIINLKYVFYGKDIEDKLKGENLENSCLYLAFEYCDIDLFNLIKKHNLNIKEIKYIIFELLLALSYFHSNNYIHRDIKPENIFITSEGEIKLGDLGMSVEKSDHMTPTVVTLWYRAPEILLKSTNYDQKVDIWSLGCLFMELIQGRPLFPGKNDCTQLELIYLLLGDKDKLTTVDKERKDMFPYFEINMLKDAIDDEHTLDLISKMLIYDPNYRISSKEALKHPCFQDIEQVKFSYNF

[7] = target: Protein kinase 7 (PK7), Plasmodium falciparum 3D7 (PF3D7_0213400) (UniProt Q7YTF7); experiment: inhibition of Plasmodium PK7 catalytic activity – biochemical, TCAMS antimalarial set, Kinase-Glo luminescence (AID 1159587); conditions: recombinant PfPK7, Kinase-Glo ATP depletion luminescence
Chain of Protein kinase 7 (PK7), Plasmodium falciparum 3D7 (PF3D7_0213400) (Q7YTF7 1-343): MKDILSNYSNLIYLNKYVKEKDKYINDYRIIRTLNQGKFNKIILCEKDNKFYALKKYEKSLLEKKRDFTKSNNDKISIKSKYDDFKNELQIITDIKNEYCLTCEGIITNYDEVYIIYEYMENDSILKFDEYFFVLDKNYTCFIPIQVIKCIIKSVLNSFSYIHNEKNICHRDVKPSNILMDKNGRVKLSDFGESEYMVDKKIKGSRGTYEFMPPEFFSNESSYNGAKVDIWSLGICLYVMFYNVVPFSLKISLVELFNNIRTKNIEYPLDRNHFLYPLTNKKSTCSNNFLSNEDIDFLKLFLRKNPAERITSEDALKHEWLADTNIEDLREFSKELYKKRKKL

[8] = target: Calcium-dependent protein kinase 4 (Plasmodium falciparum (isolate 3D7)) (UniProt Q8IBS5); experiment: PfCDPK4 kinase inhibitors, biochemical, TCAMS library (AID 1159588; cut-off not given, nearly all actives have IC50 up to about 0.91 µM); conditions: recombinant PfCDPK4, Kinase-Glo ATP depletion luminescence
Chain of Calcium-dependent protein kinase 4 (Plasmodium falciparum (isolate 3D7)) (Q8IBS5 whole entry, looked up): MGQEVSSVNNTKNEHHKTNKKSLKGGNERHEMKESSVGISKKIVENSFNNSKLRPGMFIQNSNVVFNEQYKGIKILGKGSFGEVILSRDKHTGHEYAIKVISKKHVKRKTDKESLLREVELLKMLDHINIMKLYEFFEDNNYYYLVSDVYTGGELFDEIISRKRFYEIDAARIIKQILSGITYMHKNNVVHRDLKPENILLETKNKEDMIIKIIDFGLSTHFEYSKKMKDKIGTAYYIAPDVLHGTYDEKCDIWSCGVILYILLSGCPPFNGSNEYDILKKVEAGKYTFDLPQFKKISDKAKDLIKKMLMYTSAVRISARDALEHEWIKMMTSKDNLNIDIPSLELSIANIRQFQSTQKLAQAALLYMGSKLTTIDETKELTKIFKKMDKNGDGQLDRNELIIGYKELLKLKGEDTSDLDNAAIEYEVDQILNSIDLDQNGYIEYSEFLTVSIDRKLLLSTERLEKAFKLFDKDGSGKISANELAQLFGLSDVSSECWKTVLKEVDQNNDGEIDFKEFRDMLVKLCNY

COc1ccc(NC(=O)c2cc(NC(=O)C3(N)CC3)c(=O)n(Cc3ccc(C(N)=O)cc3)c2)cc1
inactive: inhibition [2] 21% | inhibition [3] 3% | outcome [5] | outcome [6] | outcome [7] | outcome [8]
active: growth inhibition [1] 72% | growth inhibition [4] 95%

COc1cc2ncnc(Nc3ccc(OCc4ccccc4Br)c(OC)c3)c2cc1OC
inactive: inhibition [2] 11% | inhibition [3] -1% | outcome [5] | outcome [6] | outcome [7] | outcome [8]
active: growth inhibition [1] 62% | growth inhibition [4] 100%

COc1ccc2nc(-c3ccc(C(=O)NCCCN4CCN(c5cc(Cl)ccc5OC)CC4)cc3)[nH]c2c1
active: growth inhibition [1] 53% | growth inhibition [4] 97%
inactive: inhibition [2] -2% | inhibition [3] 1% | outcome [5] | outcome [6] | outcome [7] | outcome [8]
